In the supplement of paper PMC7830784:

Tested on: Brugia pahangi adult female
Experiment: IC50 motility inhibition on day 3
Settings: 3 days
Procedure: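 Single adult female Brugia pahangi worms in 24-well plates (RPMI-1640, 5% FBS, 37 °C) were treated with 10 µM of each compound from a 2121-drug library (4 replicates; 1% DMSO vehicle and 10 µM auranofin controls). Motility was recorded with WormAssay dark-field imaging, and % inhibition of motility on day 3 is relative to vehicle. IC50 values for selected hits come from a 6-point dilution series (30 to 0.1 µM) fitted in GraphPad Prism.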

In order of falling “IC50 motility inhibition on day 3” value:
1. CNC(=O)Oc1ccc2c(c1)[C@]1(C)CCN(C)[C@@H]1N2C [(-)-Physostigmine]  13600 nM
2. N[C@@H]1C[C@H]1c1ccccc1.N[C@H]1C[C@@H]1c1ccccc1 [tranylcypromine]  6150 nM
3. CCCCCCCCCCCCCCCC[n+]1ccccc1 [cetylpyridinium chloride]  3400 nM
4. O=c1[nH]c2ccccc2n1C1CCN(CCCC(c2ccc(F)cc2)c2ccc(F)cc2)CC1 [Pimozide]  2520 nM
5. Oc1cccc2cccnc12 [oxyquinoline]  1500 nM
6. C[C@@H]1O[C@@H](O[C@@H]2C=C3CC[C@@H]4[C@H](CC[C@]5(C)[C@@H](c6ccc(=O)oc6)CC[C@]45O)[C@@]3(C)CC2)[C@H](O)[C@H](O)[C@H]1O [proscillaridin]  731 nM
7. CC[C@@H](C(=O)[C@@H](C)[C@@H](O)[C@H](C)[C@@H]1O[C@@H]([C@@H](CC)C(=O)O)CC[C@@H]1C)[C@H]1O[C@]2(C=C[C@@H](O)[C@]3(CC[C@@](C)([C@H]4CC[C@](O)(CC)[C@H](C)O4)O3)O2)[C@H](C)C[C@@H]1C [salinomycin]  635 nM
8. C[CH2][Hg][S]c1ccccc1C(=O)[O-].[Na+] [thimerosal]  406 nM
9. CC(=O)[O][Hg][c]1ccccc1 [phenylmercuric acetate]  179 nM
10. [O-][n+]1ccccc1[S-].[O-][n+]1ccccc1[S-].[Zn+2] [pyrithione zinc]  96.3 nM
